Results filed as inconclusive are left out. Activity calls are given as the source filed them. The call rests on the fitted dose curve; in most records, active means well fitted inhibition curve with a large enough effect; inconclusive means small, poorly fitted or top-dose-only effect; inactive means flat fitted curve, though single readings scatter.
Each compound was assayed on CRL-7250 (assay: qHTS assay to identify novel small-molecules to repurpose for Merkel cell carcinoma treatment (AID 1296009; further: nearly all actives have a fitted effect of over 60% in size)). Conditions: MCC and control cell lines, CellTiter-Glo viability, 72 h; at 44.8 µM (top of the series) unless noted.
How it was run: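 Cell viability measured by CellTiter-Glo following 72 hr compound treatment at 37 degree celsius, with NPC and MIPE libraries tested in 8- and 11-point concentration series.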

SMILES | outcome
CNC(=O)CN(CCN(CCN(CC(=O)[O-])CC(=O)NC)CC(=O)[O-])CC(=O)[O-].O.[Gd+3] | inactive
O=C(NCC1CN(c2ccc(N3CCOCC3=O)cc2)C(=O)O1)c1ccc(Cl)s1 (stereo not given) | inactive
CN(Cc1cc(Br)cc(Br)c1N)C1CCCCC1 | inactive
O=C1[C@H]2CCCC[C@H]2C(=O)N1CCCCN1CCN(c2nsc3ccccc23)CC1 | inactive
CC(C)(C)c1ccc(C(O)CCCN2CCC(C(O)(c3ccccc3)c3ccccc3)CC2)cc1 (stereo not given) | inactive
Cc1cc(C(C)(C)C)c(O)c(C)c1CC1=NCCN1 | inactive
CC(C)(C)C(=O)C(Oc1ccc(Cl)cc1)n1ccnc1 (stereo not given) | inactive
OCCN1CCN(CCCN2c3ccccc3C=Cc3ccccc32)CC1 | inactive
O=c1[nH]c(=O)c2ccccc2o1 | inactive
CC1=C(C(=O)O)N2C(=O)[C@@H](NC(=O)[C@H](N)C3=CCC=CC3)[C@H]2SC1 | inactive
O[C@@H](COc1cccc2ncccc12)CN1CCN(C2c3ccccc3[C@@H]3[C@H](c4ccccc42)C3(F)F)CC1 (stereo not given in full) | inactive
CCOc1ccccc1C(N)=O | inactive
NCCc1cnc[nH]1 | inactive
CO[C@@H]1[C@@H](O[C@@H]2O[C@H](C)[C@@H](O[C@H]3C[C@@](C)(O)[C@@H](O)[C@H](C)O3)[C@H](N(C)C)[C@H]2O)[C@@H](CC=O)C[C@@H](C)[C@@H](O[C@@H]2CC[C@H](N(C)C)[C@@H](C)O2)/C=C/C=C/C[C@@H](C)OC(=O)C[C@H]1OC(C)=O | inactive
N[C@@H](CSSC[C@H](N)C(=O)O)C(=O)O | inactive [at 0.588 µM]

— PubChem BioAssay (NCATS)
